In PubChem BioAssay AID1259251 (The Scripps Research Institute Molecular Screening Center, 2017):
Hit rate of the full screen: of about 30,000 compounds, about 580 (1.9%) were called active. Only a selection was taken, and actives are over-represented in it overall. Unmarked numbers belong to inactive results. Rule as the data show it: active = inhibition above about 43%; inactive = the rest.

Biological target: Serine/threonine-protein kinase ULK1 (Homo sapiens) (UniProt O75385)
Assay: ULK1 kinase inhibitors, primary screen, biochemical, AlphaScreen (AID 1259251);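 also: 0% = median of compound wells and 100% = no enzyme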
Settings: AlphaScreen Atg13 phosphorylation by ULK1, luminescence; at 5.96 µM; stronger effect = higher value

Sequence of Serine/threonine-protein kinase ULK1 (Homo sapiens) (O75385 whole entry, looked up): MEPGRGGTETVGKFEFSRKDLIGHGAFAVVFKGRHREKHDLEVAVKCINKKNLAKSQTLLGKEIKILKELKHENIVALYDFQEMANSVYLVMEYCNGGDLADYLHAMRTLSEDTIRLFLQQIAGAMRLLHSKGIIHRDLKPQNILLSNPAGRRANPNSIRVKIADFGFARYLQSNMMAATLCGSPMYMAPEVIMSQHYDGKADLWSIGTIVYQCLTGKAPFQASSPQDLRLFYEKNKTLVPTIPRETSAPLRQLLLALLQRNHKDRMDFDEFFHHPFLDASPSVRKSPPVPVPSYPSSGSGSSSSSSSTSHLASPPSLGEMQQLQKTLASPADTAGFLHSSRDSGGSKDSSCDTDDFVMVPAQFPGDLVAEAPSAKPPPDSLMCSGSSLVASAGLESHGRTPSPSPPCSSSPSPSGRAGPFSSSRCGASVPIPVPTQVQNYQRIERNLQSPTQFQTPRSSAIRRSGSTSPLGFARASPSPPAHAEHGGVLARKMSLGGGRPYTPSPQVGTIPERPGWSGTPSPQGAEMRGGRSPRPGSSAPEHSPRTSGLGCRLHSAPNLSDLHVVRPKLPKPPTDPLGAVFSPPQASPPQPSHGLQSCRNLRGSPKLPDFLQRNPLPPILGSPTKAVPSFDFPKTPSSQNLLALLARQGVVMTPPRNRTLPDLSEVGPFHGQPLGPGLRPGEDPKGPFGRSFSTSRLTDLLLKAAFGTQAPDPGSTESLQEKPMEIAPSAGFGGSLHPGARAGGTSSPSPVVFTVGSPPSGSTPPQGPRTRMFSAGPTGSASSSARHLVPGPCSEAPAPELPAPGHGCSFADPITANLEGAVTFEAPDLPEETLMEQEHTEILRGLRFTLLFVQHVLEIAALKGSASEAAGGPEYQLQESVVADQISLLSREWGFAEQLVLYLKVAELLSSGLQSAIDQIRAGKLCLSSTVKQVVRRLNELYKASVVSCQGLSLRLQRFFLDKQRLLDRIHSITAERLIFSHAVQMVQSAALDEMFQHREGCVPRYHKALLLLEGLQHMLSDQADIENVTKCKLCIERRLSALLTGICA

| Compound | inhibition |
| --- | --- |
| CC(=O)c1cccc(-c2nc3ncnc(NCc4nc5ccccc5[nH]4)c3[nH]2)c1 | -5.39% |
| CC(C)n1cnc2c(NC3CCN(Cc4ccccc4)CC3)nc(Nc3ccc(N4CCOCC4)cc3)nc21 | 11.3% |
| O=C(NCCc1ccc(O)cc1)c1csc(Nc2ccc(N3CCOCC3)cc2)n1 | 13.3% |
| Fc1ccc(CNc2ncc3ccc(-c4cn[nH]c4)cc3c2Cl)cc1 | 70.6% (active) |
| CC(C)n1c(-c2csc3ccccc23)nc2c(NCc3ccccc3)ncnc21 | 0% |
| Cc1ccc(CNC(=O)c2cn(C)c3c(=O)n(-c4ccccc4)c(=O)[nH]c23)cc1 | 1.67% |
| COc1cccc(C(=O)Nc2nc3ccc(-c4ccncc4)cc3s2)c1 | 14.9% |
| COC1CCN(c2ncn(-c3ccc(Nc4nccc(-c5cncc(N6CCOCC6)c5)n4)cc3)n2)CC1 | -6.75% |
| CC(=O)Nc1ccc2cnn(-c3cccc(C(=O)NCCN4CCOCC4)c3)c2c1 | -2.64% |
| CC(=O)NNC(=O)C(C)Oc1ccc(Cl)cc1Cl (stereo not given) | 3.12% |
| Cc1cnc(-c2c(C)nn(C)c2C)nc1NCCN1CCOCC1 | 3.9% |
| CC(C)NC(=O)c1cccc(Nc2nccc(-c3ccc4nc(C5CC5)nc(N5CCCC5)c4c3)n2)c1 | -33.9% |
| CN1CCN(c2ncn(-c3ccc(Nc4nccc(-c5ccc(NS(C)(=O)=O)cc5)n4)cc3)n2)CC1 | 63.3% (active) |
| Cc1cnnn1-c1ccc(Nc2nccc(-c3cc(C#N)cc(N4CCOCC4)c3)n2)cc1 | 14.1% |
| Cc1cnc(-c2c(C)noc2C)nc1Nc1ccc(N2CCOCC2)cc1 | -1.73% |
| Fc1cnc(Nc2ccc(Cn3ccnc3)cc2)nc1-c1cccc(N2CCOCC2)c1 | 45.9% (active) |
| CN(C)c1cc(F)cc(-c2ccnc(Nc3ccc(-n4cnc(N5CCOCC5)n4)cc3)n2)c1 | -12.3% |
| O=C(Nc1ccc(-c2cn[nH]c2)cc1)C1CCc2ccccc2O1 (stereo not given) | 12.4% |
| Nc1nc(Nc2cnccn2)cc(NC2CCN(Cc3ccccc3)CC2)n1 | -0.08% |
| COc1ccc(C(N)c2nc3ccc(-c4cn[nH]c4)cc3c(=O)[nH]2)cc1 (stereo not given) | 16% |
| O=C1CCCN1CCCNc1nc(-c2ccccc2)nc2nc[nH]c12 | 9.26% |
| O=C(NCc1cccc(Cl)c1)Nc1ccc(-c2cn[nH]c2)cc1 | 16% |
| C[C@@H](CN)Oc1ncccc1C(=O)Nc1ccc2[nH]ncc2c1 | 0.92% |
| O=C(c1ccc(Nc2nccc(-c3ccc4c(=O)[nH]c(C5CC5)nc4c3)n2)cc1)N1CCCC1 | 62.9% (active) |
| O=C(Nc1ccc2[nH]ncc2c1)[C@@H]1C[C@H](O)CN1C(=O)Cc1ccc(Br)cc1 | 5.62% |
